The supplement of paper PMC8975748
Structures can show the parent of a compound that is named as a salt. ± gives the standard deviation of the averaged measurements.

How the values were obtained:
[1] = tested on: Saccharomyces cerevisiae BY4741 SeMeCo community; assay: mean cell size (pixel area) (pixels); higher = larger cells; details: 10 µM; 24 h; SM minimal medium
Procedure, shortened: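 Plates of 384 wells were acoustically predosed with drug at a final 10 µM in SM medium, and 70 µl of a Saccharomyces cerevisiae BY4741 preculture diluted from OD600 = 1.0 to OD600 = 0.3 was added for 24 h. The yeast formed a four-plasmid fluorescent community in which each plasmid complements one auxotrophy and carries a fluorescent marker. Fixed cells were imaged by automated confocal microscopy and analysed in Harmony for mean cell pixel area per well. Values are means of 3 replicates. Same SeMeCo high-content imaging drug screen: Selleck FDA-approved drugs at 10 µM, 24 h in SM medium, 384-well plates, 3 replicates.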

[2] = tested on: Saccharomyces cerevisiae BY4741 SeMeCo community; assay: z-score of prototroph abundance vs DMSO median; higher = larger share of this subpopulation than in DMSO controls; details: 10 µM; 24 h; SM minimal medium; subpopulation (auxotrophy): Prototroph
Procedure, shortened: (§1)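 A Saccharomyces cerevisiae BY4741 community carried four plasmids, each restoring one auxotrophy and encoding a distinct fluorescent protein. It was pre-grown overnight to OD600 1.0, diluted to 0.3, and 70 µl was added to 384-well plates acoustically predosed with library drugs (10 µM final), then grown 24 h in minimal SM medium. Cells were paraformaldehyde-fixed and imaged by automated confocal microscopy, with single-auxotroph fluorescent strains setting thresholds and autofluorescence correction. Each subpopulation's abundance was scored as a z-score against the vehicle-well median.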

[3] = tested on: Saccharomyces cerevisiae BY4741 SeMeCo community; assay: z-score of subpopulation abundance vs DMSO median, subpopulation auxotrophic for M; higher = larger share of this subpopulation than in DMSO controls; details: 10 µM; 24 h; SM minimal medium; subpopulation (auxotrophy): M
Procedure, shortened: as §1

[4] = tested on: Saccharomyces cerevisiae BY4741 SeMeCo community; assay: z-score of subpopulation abundance vs DMSO median, subpopulation auxotrophic for L; higher = larger share of this subpopulation than in DMSO controls; details: 10 µM; 24 h; SM minimal medium; subpopulation (auxotrophy): L
Procedure, shortened: as §1

[5] = tested on: Saccharomyces cerevisiae BY4741 SeMeCo community; assay: z-score of subpopulation abundance vs DMSO median, subpopulation auxotrophic for U; higher = larger share of this subpopulation than in DMSO controls; details: 10 µM; 24 h; SM minimal medium; subpopulation (auxotrophy): U
Procedure, shortened: as §1

[6] = tested on: Saccharomyces cerevisiae BY4741 SeMeCo community; assay: z-score of subpopulation abundance vs DMSO median, subpopulation auxotrophic for H; higher = larger share of this subpopulation than in DMSO controls; details: 10 µM; 24 h; SM minimal medium; subpopulation (auxotrophy): H
Procedure, shortened: as §1

[7] = tested on: Saccharomyces cerevisiae BY4741 SeMeCo community; assay: z-score of subpopulation abundance vs DMSO median, subpopulation auxotrophic for LU; higher = larger share of this subpopulation than in DMSO controls; details: 10 µM; 24 h; SM minimal medium; subpopulation (auxotrophy): LU
Procedure, shortened: as §1

[8] = tested on: Saccharomyces cerevisiae BY4741 SeMeCo community; assay: z-score of subpopulation abundance vs DMSO median, subpopulation auxotrophic for LM; higher = larger share of this subpopulation than in DMSO controls; details: 10 µM; 24 h; SM minimal medium; subpopulation (auxotrophy): LM
Procedure, shortened: as §1

[9] = tested on: Saccharomyces cerevisiae BY4741 SeMeCo community; assay: z-score of subpopulation abundance vs DMSO median, subpopulation auxotrophic for HM; higher = larger share of this subpopulation than in DMSO controls; details: 10 µM; 24 h; SM minimal medium; subpopulation (auxotrophy): HM
Procedure, shortened: as §1

[10] = tested on: Saccharomyces cerevisiae BY4741 SeMeCo community; assay: z-score of subpopulation abundance vs DMSO median, subpopulation auxotrophic for HL; higher = larger share of this subpopulation than in DMSO controls; details: 10 µM; 24 h; SM minimal medium; subpopulation (auxotrophy): HL
Procedure, shortened: as §1

[11] = tested on: Saccharomyces cerevisiae BY4741 SeMeCo community; assay: z-score of subpopulation abundance vs DMSO median, subpopulation auxotrophic for HLU; higher = larger share of this subpopulation than in DMSO controls; details: 10 µM; 24 h; SM minimal medium; subpopulation (auxotrophy): HLU
Procedure, shortened: as §1

[12] = tested on: Saccharomyces cerevisiae BY4741 SeMeCo community; assay: z-score of subpopulation abundance vs DMSO median, subpopulation auxotrophic for HLM; higher = larger share of this subpopulation than in DMSO controls; details: 10 µM; 24 h; SM minimal medium; subpopulation (auxotrophy): HLM
Procedure, shortened: as §1

[13] = tested on: Saccharomyces cerevisiae BY4741 SeMeCo community; assay: z-score of subpopulation abundance vs DMSO median, subpopulation auxotrophic for HUM; higher = larger share of this subpopulation than in DMSO controls; details: 10 µM; 24 h; SM minimal medium; subpopulation (auxotrophy): HUM
Procedure, shortened: as §1

[14] = tested on: Saccharomyces cerevisiae BY4741 SeMeCo community; assay: z-score of subpopulation abundance vs DMSO median, subpopulation auxotrophic for LUM; higher = larger share of this subpopulation than in DMSO controls; details: 10 µM; 24 h; SM minimal medium; subpopulation (auxotrophy): LUM
Procedure, shortened: as §1

[15] = tested on: Saccharomyces cerevisiae BY4741 SeMeCo community; assay: z-score of subpopulation abundance vs DMSO median, subpopulation auxotrophic for HLUM; higher = larger share of this subpopulation than in DMSO controls; details: 10 µM; 24 h; SM minimal medium; subpopulation (auxotrophy): HLUM
Procedure, shortened: as §1

[16] = tested on: Saccharomyces cerevisiae BY4741 SeMeCo community; assay: z-score of subpopulation abundance vs DMSO median, subpopulation auxotrophic for UM; higher = larger share of this subpopulation than in DMSO controls; details: 10 µM; 24 h; SM minimal medium; subpopulation (auxotrophy): UM
Procedure, shortened: as §1

[17] = tested on: Saccharomyces cerevisiae BY4741 SeMeCo community; assay: z-score of subpopulation abundance vs DMSO median, subpopulation auxotrophic for HU; higher = larger share of this subpopulation than in DMSO controls; details: 10 µM; 24 h; SM minimal medium; subpopulation (auxotrophy): HU
Procedure, shortened: as §1

Compound	mean cell size [1]	z-score of prototroph abundance [2]	z-score of subpopulation abundance [3]	z-score of subpopulation abundance [4]	z-score of subpopulation abundance [5]	z-score of subpopulation abundance [6]	z-score of subpopulation abundance [7]	z-score of subpopulation abundance [8]	z-score of subpopulation abundance [9]	z-score of subpopulation abundance [10]	z-score of subpopulation abundance [11]	z-score of subpopulation abundance [12]	z-score of subpopulation abundance [13]	z-score of subpopulation abundance [14]	z-score of subpopulation abundance [15]	z-score of subpopulation abundance [16]	z-score of subpopulation abundance [17]
CC(=O)OCC(CCn1cnc2cnc(N)nc21)COC(C)=O [Famciclovir]	12.6 ± 0.22	0.55	-0.23	0.46	-0.77	0.1	-0.41	-0.17	0.41	0.32	-0.67	1.57	-0.82	-0.18	1.06	–	–
CCc1nn(CCCN2CCN(c3cccc(Cl)c3)CC2)c(=O)n1CCOc1ccccc1 [Nefazodone hydrochloride]	12.38 ± 0.1	-1.27	-0.42	0.67	-0.01	2.06	0.49	-0.3	0.55	0.71	0.16	0.6	-0.23	–	0.44	-0.31	–
OCCOCCN1CCN(C2=Nc3ccccc3Sc3ccccc32)CC1 [Quetiapine Fumarate]	12.42 ± 0.12	-0.49	0.24	0.37	-0.17	-0.24	-0.19	0.32	0.13	-0.06	0.76	0.55	0.19	0.86	0.41	–	–
CN1CCN(C2=Nc3cc(Cl)ccc3Nc3ccccc32)CC1 [Clozapine]	12.4 ± 0.21	0.32	-0.47	-0.41	0.17	-0.49	-1.03	-0.26	-0.07	0.94	-0.01	-0.52	0.23	0.32	–	0.28	-0.45
CC1(C)S[C@@H]2[C@H](NC(=O)[C@H](N)c3ccccc3)C(=O)N2[C@H]1C(=O)O [Ampicillin sodium]	12.3 ± 0.15	0.8	-0.4	0.09	–	-0.9	0.12	-0.28	-0.71	-0.73	-0.42	-0.99	-0.12	–	-0.67	-0.31	–
CCOC(=O)C1=C[C@]2(CC)CCCN3CCc4c(n1c1ccccc41)[C@@H]32 [Vinpocetine]	12.3 ± 0.23	-0.9	2.07	0.01	0.11	-0.46	0.81	0.73	0.55	–	-0.1	0.39	0.65	0.25	–	–	-0.02
CC(=O)[C@H]1CC[C@H]2[C@@H]3CCC4=CC(=O)CC[C@]4(C)[C@H]3CC[C@]12C [Progesterone]	12.5 ± 0.23	0.96	0.64	-1.51	-0.24	-1.35	-1.24	-0.71	-0.71	-0.85	-1.13	-0.24	-0.62	-0.61	-1	–	–
CN1CCN(CCCN2c3ccccc3Sc3ccc(C(F)(F)F)cc32)CC1 [Trifluoperazine 2HCl]	12.1 ± 0.41	0.01	-0.02	-0.42	0.38	-0.58	-0.4	-0.04	0.33	-0.59	-0.24	-0.79	0.42	0	–	0.11	0.54
O=C(c1ccccc1)c1ccc2n1CCC2C(=O)O (stereo not given) [Ketorolac]	12.6 ± 0.32	0.73	0	-0.04	-0.78	-0.3	-0.64	0.62	-0.76	0.33	-0.97	-0.11	-0.93	-0.52	–	-1.16	-1.29
Cc1nccn1CC1CCc2c(c3ccccc3n2C)C1=O (stereo not given) [Ondansetron Hydrochloride Dihydrate]	12.3 ± 0.24	0.12	0.38	-0.38	1.06	-0.54	-0.34	-0.17	-0.61	-0.09	-0.6	-0.48	0.55	-0.16	–	0.75	0.2
C[C@@H]1CN(c2c(F)c(N)c3c(=O)c(C(=O)O)cn(C4CC4)c3c2F)C[C@H](C)N1 [Sparfloxacin]	12.38 ± 0.094	–	-0.53	0.07	-0.2	-0.34	-0.36	0.37	-0.01	-0.29	-0.1	-0.79	-0.04	–	-0.92	-0.25	–
N[C@@H](C(=O)N[C@@H]1C(=O)N2C(C(=O)O)=C(Cl)CS[C@H]12)c1ccccc1 [Cefaclor]	12.45 ± 0.095	-0.66	0.46	0.23	0.82	0.49	0.23	0.52	0.64	-0.05	-0.22	0.3	0.37	0.65	0.66	0.24	–
Cc1nccn1CC1CCc2c(c3ccccc3n2C)C1=O (stereo not given) [Ondansetron HCl]	12.4 ± 0.2	0.89	-1.05	-0.44	0.47	-0.7	-0.06	-0.49	-0.93	-0.77	-0.69	-0.71	-0.03	-0.9	-0.89	0.08	–
O=c1[nH]c2ccccc2n1CCN1CCN(c2cccc(C(F)(F)F)c2)CC1 [Flibanserin]	12.25 ± 0.046	0.65	-0.31	-0.73	0.4	-0.96	-0.2	-0.37	-0.79	-0.75	-0.49	-0.86	-0.15	-0.43	-0.98	0.43	–
CCOC(=O)C1=C(C)NC(C)=C(C(=O)OCC)C1c1ccccc1/C=C/C(=O)OC(C)(C)C [Lacidipine]	12.5 ± 0.14	0.54	3.48	1.08	-3.36	1.2	-2.51	1.6	1.9	-0.42	-0.94	1.17	-0.96	-1.16	-0.21	-2.61	–
